Screening data from PubChem BioAssay.
The sample as a whole holds a higher share of hits than the screen did.
NOMO-1 viab: STK33 inhibitor candidate reducing NOMO-1 cell viability. 7.5% of 37,000 active. AID 2330. NOMO-1 AML viability, CellTiter-Glo luminescence, 72 h. inhibition, % (concentration not given with the values); in the data active = inhibition above about 80%; inconclusive = no clear call, values can overlap the other calls
PD-1 reversal: activators reversing PD-1 mediated T-cell inhibition; primary human CD4 T cells, PD-L1 beads, CellTiter-Glo 96 h; activation, % (test concentration not listed); 29,000 tested, under 10 active; AID 2316; call rule not given here
STK33 inh: human STK33 kinase inhibition; Q9BYT3; ADP-Glo luminescence, MBP substrate; inhibition, % at 12.5 µM; 0.44% of 27,000 active; AID 2322; in the data active = inhibition above about 20%; inconclusive = no clear call, values can overlap the other calls
Target sequence (Q9BYT3 whole entry, looked up): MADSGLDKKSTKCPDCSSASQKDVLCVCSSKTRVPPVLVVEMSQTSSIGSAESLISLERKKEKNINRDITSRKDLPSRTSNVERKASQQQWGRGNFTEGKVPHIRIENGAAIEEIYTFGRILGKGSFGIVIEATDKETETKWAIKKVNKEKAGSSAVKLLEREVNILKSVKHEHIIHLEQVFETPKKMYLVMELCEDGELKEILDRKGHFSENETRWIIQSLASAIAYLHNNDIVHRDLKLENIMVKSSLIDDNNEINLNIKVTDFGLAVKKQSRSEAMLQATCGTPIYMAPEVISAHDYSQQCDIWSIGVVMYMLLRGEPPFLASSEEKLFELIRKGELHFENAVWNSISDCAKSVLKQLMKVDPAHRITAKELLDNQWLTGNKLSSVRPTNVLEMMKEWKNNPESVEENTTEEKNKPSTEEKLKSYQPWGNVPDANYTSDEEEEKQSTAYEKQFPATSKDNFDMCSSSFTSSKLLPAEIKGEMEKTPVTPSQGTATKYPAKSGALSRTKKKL
Hits are given with their value; - = inactive; ? = inconclusive; . = no result given.

SMILES | NOMO-1 viab | PD-1 reversal | STK33 inh
COc1ccc(CN(C)C[C@@H]2Oc3ccc(NS(=O)(=O)c4ccc(C)cc4)cc3CC(=O)N([C@H](C)CO)C[C@@H]2C)cc1 | - | . | .
CC(C)NS(=O)(=O)c1ccc(OCC(=O)N2CCOCC2)c(Cl)c1 | - | - | -
C[C@@H]1CN([C@H](C)CO)C(=O)Cc2cc(NC(=O)Nc3ccc(C(F)(F)F)cc3)ccc2O[C@@H]1CN(C)Cc1ccncc1 | ? | - | -
COc1ccc(CN(C)C[C@H]2Oc3c(NC(=O)C4CCCCC4)cccc3C(=O)N([C@H](C)CO)C[C@H]2C)cc1 | - | - | .
COC(=O)c1ccccc1NC(=O)C(C)Oc1ccc2c(C)cc(=O)oc2c1 (stereo not given) | 89.4 | . | -
C[C@H]1CN([C@@H](C)CO)C(=O)Cc2cc(NC(=O)CCC(F)(F)F)ccc2O[C@@H]1CN(C)S(=O)(=O)c1ccc(F)cc1 | - | . | -
CCn1c2ccccc2c2cc(NC(=O)CSc3nnnn3-c3ccccc3)ccc21 | - | . | -
C[C@H](CO)N1C[C@H](C)[C@H](CN(C)Cc2ccccc2)Oc2ccc(NC(=O)CCCN(C)C)cc2C1=O | - | - | -
CNC[C@@H]1Oc2ccc(NC(=O)Cc3ccccc3)cc2C(=O)N([C@@H](C)CO)C[C@@H]1C | - | - | -
C[C@H]1CN([C@@H](C)CO)C(=O)c2cc(NC(=O)Nc3ccc(F)cc3)ccc2O[C@H]1CN(C)Cc1ccc(Cl)c(Cl)c1 | 99 | - | -
COc1ccc(NC(=O)Nc2cccc3c2O[C@H](CN(C)Cc2ccc4c(c2)OCO4)[C@H](C)CN([C@H](C)CO)C3=O)cc1 | - | - | .
Cc1cc(=O)oc2cc(OC(C)C(=O)NCC3CCCO3)ccc12 (stereo not given) | - | - | -
C[C@@H]1CN([C@H](C)CO)C(=O)c2cccc(NC(=O)C3CCCCC3)c2O[C@@H]1CN(C)Cc1ccc(-c2ccccc2)cc1 | 110 | - | .
Cc1ccc(S(=O)(=O)N(C)C[C@@H]2Oc3c(NC(=O)c4nc5ccccc5s4)cccc3C(=O)N([C@H](C)CO)C[C@H]2C)cc1 | ? | - | .
C[C@H]1CN([C@@H](C)CO)C(=O)Cc2cc(NC(=O)Nc3ccc(F)cc3)ccc2O[C@H]1CN(C)Cc1ccc(Cl)c(Cl)c1 | 127 | . | .
CNS(=O)(=O)c1cc(-c2nnc(Nc3cccc(O)c3)c3ccccc23)ccc1C | - | . | -
C[C@H]1CN([C@@H](C)CO)C(=O)c2cc(NC(=O)Nc3ccc4c(c3)OCO4)ccc2O[C@H]1CN(C)Cc1ccc(Cl)c(Cl)c1 | - | - | -
C[C@H]1CN([C@@H](C)CO)C(=O)c2cccc(NC(=O)C3CCCCC3)c2O[C@H]1CN(C)Cc1ccc(Oc2ccccc2)cc1 | - | - | .
O=c1cc(-c2ccccc2)n(-c2ccccc2)cn1 | 100.6 | - | -
CNCC(O)Cn1c2ccccc2c2ccccc21 (stereo not given) | - | - | -
CC(C)(C)C1CCC2(CC1)C(C#N)C2(C#N)C(=O)c1ccccc1 (stereo not given) | 125 | - | .
C[C@H](CO)N1C[C@H](C)[C@H](CN(C)Cc2cccc(O)c2)OCc2cn(nn2)CCCC1=O | . | . | -
COc1ccc(NC(=O)Nc2ccc3c(c2)CC(=O)N([C@@H](C)CO)C[C@H](C)[C@@H](CN(C)Cc2ccc(Cl)c(Cl)c2)O3)cc1 | - | . | -
CC(C)NC(=O)Nc1cccc2c1O[C@@H](CN(C)C(=O)Nc1ccc(F)cc1)[C@H](C)CN([C@H](C)CO)C2=O | - | - | .
COc1ccc(N(CC(=O)Nc2ccc(C(F)(F)F)cc2)S(C)(=O)=O)cc1Cl | - | - | -
SMILES | NOMO-1 viab | PD-1 reversal | STK33 inh
C#Cc1cccc(Nc2ncnc3cc(OC)c(OC)cc23)c1 | 96 | - | 23
COc1ccc(CN(C)C[C@H]2Oc3c(NS(=O)(=O)c4cccs4)cccc3C(=O)N([C@H](C)CO)C[C@@H]2C)cc1 | - | - | .
C[C@@H]1CN([C@H](C)CO)C(=O)c2cccc(NC(=O)c3nc4ccccc4s3)c2O[C@H]1CN(C)Cc1ccc2c(c1)OCO2 | 98 | - | .
CC(C)(C)c1ccc(OCc2nnc(Sc3ccc([N+](=O)[O-])cn3)n2-c2ccccc2)cc1 | 109 | - | -
C=C1C(=O)O[C@H]2C[C@H](C)[C@@H]3CC(=O)C(C)=C3C[C@H]12 | 117 | - | -
Cc1noc(C)c1NC(=O)Nc1ccc2c(c1)C(=O)N([C@@H](C)CO)C[C@H](C)[C@H](CN(C)C(=O)NC(C)C)O2 | - | - | -
CCOc1ccc(NC(=O)CSc2nc(N)c3c4c(sc3n2)COC(C)(C)C4)cc1 | - | . | -
C=CCN1C(=O)/C(=C/c2cn(C(C)CC)c3ccccc23)C(=O)NC1=S (stereo not given) | 132 | - | .
C[C@@H]1CN([C@H](C)CO)C(=O)Cc2cc(NC(=O)NC3CCCCC3)ccc2O[C@@H]1CN(C)S(=O)(=O)c1ccc(F)cc1 | - | . | -
CC(=O)Nc1nonc1-c1nc2ccccc2n1Cc1ccccc1Br | 115 | - | -
Cc1ccc(N=Cc2cc3ccccc3nc2Cl)cc1Cl | 114 | - | .
O[C@H]1[C@H]2c3cc4c(cc3CN3CCC(=C[C@@H]1O)[C@H]23)OCO4 | 142 | - | -
C[C@H](CO)N1C[C@H](C)[C@H](CN(C)Cc2ccc(C(F)(F)F)cc2)Oc2ccc(NC(=O)c3ccncc3)cc2CC1=O | - | - | -
O=c1c2ccccc2n(Cc2ccc(Cl)cc2)c(=O)n1Cc1ccc(Cl)cc1 | - | - | .
C[C@H](CO)N1C[C@H](C)[C@H](CN(C)Cc2ccc3c(c2)OCO3)Oc2c(NC(=O)Nc3ccccc3)cccc2C1=O | - | - | .
COc1ccc(NC(=O)N(C)C[C@@H]2Oc3ccc(NS(=O)(=O)c4ccc(C)cc4)cc3CC(=O)N([C@H](C)CO)C[C@H]2C)cc1 | - | - | -
C[C@@H]1CN([C@H](C)CO)C(=O)c2cc(NC(=O)CCC(F)(F)F)ccc2O[C@@H]1CN(C)Cc1ccc(C(F)(F)F)cc1 | - | - | -
Cn1c(-c2nonc2NC(=O)c2ccccc2Br)nc2ccccc21 | - | - | -
C[C@H]1CN([C@@H](C)CO)C(=O)Cc2cc(NC(=O)Nc3ccc4c(c3)OCO4)ccc2O[C@H]1CN(C)Cc1ccc(Cl)c(Cl)c1 | 113 | - | -
C=CC1c2cc(O)c(OC)cc2CCN1Cc1sc2ccccc2c1Cl (stereo not given) | . | . | -
C[C@@H]1CN([C@@H](C)CO)C(=O)c2cc(NC(=O)Nc3ccc(F)cc3)ccc2O[C@@H]1CN(C)Cc1ccc(Cl)c(Cl)c1 | 113 | - | -
CCN(CC)C(=S)NC(=S)c1ccc(C)cc1 | 122 | - | .
COc1ccc(NC(=O)c2ccc3c(=O)n(CCc4ccccc4)c(=S)[nH]c3c2)cc1 | - | - | -
C[C@H]1CN([C@@H](C)CO)C(=O)c2cccc(NC(=O)CCCCCC(=O)Nc3ccccc3N)c2O[C@H]1CN(C)S(=O)(=O)c1ccccc1 | - | - | .
NS(=O)(=O)c1ccc(NC(=O)CC2c3ccccc3Oc3ccccc32)cc1 | - | - | -
SMILES | NOMO-1 viab | PD-1 reversal | STK33 inh
Cc1ccc(NC(=O)C(C)n2nc([N+](=O)[O-])c(Br)c2C)cc1Cl (stereo not given) | - | . | -
C[C@@H]1CN([C@H](C)CO)C(=O)c2cc(NC(=O)NC3CCCCC3)ccc2O[C@@H]1CN(C)Cc1ccc(-c2ccccc2)cc1 | 87 | . | .
C[C@@H]1CN([C@H](C)CO)C(=O)c2cc(NC(=O)Nc3ccc(F)cc3)ccc2O[C@@H]1CN(C)Cc1ccc(C(=O)Nc2ccccc2N)cc1 | 107 | - | .
C[C@H]1CN([C@@H](C)CO)C(=O)Cc2cc(NC(=O)Nc3ccccc3)ccc2O[C@H]1CN(C)Cc1ccc(-c2ccccc2)cc1 | - | - | -
C[C@@H]1CN([C@H](C)CO)C(=O)c2cc(NC(=O)NC3CCCCC3)ccc2O[C@H]1CN(C)Cc1ccncc1 | - | - | -
Cn1c(=O)c2c(nc(NCCN)n2Cc2ccc(Cl)cc2)n(C)c1=O | - | - | -
CCn1c(SCC(=O)Nc2ccc(C(N)=O)cc2)nnc1-c1ccco1 | - | - | -
COc1ccc(S(=O)(=O)N(CCO)c2ccccc2CN(C)C/C=C/c2ccc(Cl)cc2)cc1 | 83 | - | -
